Measured values published in ChEMBL document CHEMBL2218924, “A broad activity screen in support of a chemogenomic map for kinase signalling research and drug discovery” (Biochem J, 2013).

Legend:
[1] = target: Ephrin type-A receptor 7 (Homo sapiens) (UniProt Q15375); details: at 10 µM
[2] = target: T1, Ephrin type-B receptor 3 (Homo sapiens) (UniProt P54753); details: at 1 µM
T1 sequence (whole entry): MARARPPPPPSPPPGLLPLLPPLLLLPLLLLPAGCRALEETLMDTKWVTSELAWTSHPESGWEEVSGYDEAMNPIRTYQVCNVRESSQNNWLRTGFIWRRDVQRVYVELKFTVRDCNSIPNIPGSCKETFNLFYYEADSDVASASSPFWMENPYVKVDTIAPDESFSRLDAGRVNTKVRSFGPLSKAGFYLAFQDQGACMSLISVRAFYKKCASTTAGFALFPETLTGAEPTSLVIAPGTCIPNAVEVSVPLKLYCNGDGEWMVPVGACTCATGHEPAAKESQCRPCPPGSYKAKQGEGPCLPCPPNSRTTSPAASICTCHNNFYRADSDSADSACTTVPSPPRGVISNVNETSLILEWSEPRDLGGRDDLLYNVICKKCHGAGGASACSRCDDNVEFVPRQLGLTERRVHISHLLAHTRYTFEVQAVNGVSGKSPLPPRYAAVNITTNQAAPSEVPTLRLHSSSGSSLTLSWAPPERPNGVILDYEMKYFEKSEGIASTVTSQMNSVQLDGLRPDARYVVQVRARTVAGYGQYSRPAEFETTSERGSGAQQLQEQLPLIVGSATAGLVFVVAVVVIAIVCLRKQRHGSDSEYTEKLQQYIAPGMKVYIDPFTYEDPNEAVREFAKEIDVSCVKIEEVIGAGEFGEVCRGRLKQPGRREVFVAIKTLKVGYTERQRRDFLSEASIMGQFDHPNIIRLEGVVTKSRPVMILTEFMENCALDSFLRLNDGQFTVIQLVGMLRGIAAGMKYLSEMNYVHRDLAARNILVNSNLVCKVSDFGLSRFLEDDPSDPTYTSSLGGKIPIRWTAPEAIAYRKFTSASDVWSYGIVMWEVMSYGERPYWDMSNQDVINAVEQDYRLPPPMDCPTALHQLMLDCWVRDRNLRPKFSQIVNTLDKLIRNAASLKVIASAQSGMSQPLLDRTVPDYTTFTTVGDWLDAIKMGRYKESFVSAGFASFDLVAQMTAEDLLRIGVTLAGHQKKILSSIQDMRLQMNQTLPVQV

[3] = target: T1, Ephrin type-B receptor 3 (Homo sapiens); details: at 10 µM
[4] = target: T2, Ephrin type-B receptor 4 (Homo sapiens) (UniProt P54760); details: at 1 µM
T2 sequence (whole entry): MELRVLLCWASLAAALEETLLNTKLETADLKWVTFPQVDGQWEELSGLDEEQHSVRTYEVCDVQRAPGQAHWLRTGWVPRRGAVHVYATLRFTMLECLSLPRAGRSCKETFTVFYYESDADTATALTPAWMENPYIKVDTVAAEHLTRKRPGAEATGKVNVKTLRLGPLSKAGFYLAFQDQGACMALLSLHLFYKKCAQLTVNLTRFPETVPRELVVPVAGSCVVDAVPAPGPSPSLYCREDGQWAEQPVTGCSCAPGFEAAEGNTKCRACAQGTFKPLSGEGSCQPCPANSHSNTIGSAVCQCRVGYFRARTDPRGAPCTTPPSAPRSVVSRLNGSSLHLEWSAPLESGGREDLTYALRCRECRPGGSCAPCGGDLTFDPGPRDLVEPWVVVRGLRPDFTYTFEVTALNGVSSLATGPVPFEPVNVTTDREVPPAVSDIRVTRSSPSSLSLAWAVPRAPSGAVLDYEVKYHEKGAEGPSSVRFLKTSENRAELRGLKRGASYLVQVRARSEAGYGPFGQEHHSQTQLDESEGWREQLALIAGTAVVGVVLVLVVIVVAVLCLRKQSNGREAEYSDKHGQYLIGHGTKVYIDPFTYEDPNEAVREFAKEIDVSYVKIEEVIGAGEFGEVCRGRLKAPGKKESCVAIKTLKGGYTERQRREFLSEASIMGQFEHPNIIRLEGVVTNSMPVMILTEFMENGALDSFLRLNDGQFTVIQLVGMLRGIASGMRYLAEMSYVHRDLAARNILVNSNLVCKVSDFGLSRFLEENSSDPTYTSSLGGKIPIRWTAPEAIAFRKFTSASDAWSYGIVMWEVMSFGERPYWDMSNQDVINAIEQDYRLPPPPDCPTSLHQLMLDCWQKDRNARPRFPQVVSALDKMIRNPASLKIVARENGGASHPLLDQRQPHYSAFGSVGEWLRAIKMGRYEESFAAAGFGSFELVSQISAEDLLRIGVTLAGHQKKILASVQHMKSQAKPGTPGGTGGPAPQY

[5] = target: T2, Ephrin type-B receptor 4 (Homo sapiens); details: at 10 µM
[6] = target: Receptor tyrosine-protein kinase erbB-4 (Homo sapiens) (UniProt Q15303); details: at 1 µM
Receptor tyrosine-protein kinase erbB-4 (Homo sapiens), sequence (Q15303 whole entry): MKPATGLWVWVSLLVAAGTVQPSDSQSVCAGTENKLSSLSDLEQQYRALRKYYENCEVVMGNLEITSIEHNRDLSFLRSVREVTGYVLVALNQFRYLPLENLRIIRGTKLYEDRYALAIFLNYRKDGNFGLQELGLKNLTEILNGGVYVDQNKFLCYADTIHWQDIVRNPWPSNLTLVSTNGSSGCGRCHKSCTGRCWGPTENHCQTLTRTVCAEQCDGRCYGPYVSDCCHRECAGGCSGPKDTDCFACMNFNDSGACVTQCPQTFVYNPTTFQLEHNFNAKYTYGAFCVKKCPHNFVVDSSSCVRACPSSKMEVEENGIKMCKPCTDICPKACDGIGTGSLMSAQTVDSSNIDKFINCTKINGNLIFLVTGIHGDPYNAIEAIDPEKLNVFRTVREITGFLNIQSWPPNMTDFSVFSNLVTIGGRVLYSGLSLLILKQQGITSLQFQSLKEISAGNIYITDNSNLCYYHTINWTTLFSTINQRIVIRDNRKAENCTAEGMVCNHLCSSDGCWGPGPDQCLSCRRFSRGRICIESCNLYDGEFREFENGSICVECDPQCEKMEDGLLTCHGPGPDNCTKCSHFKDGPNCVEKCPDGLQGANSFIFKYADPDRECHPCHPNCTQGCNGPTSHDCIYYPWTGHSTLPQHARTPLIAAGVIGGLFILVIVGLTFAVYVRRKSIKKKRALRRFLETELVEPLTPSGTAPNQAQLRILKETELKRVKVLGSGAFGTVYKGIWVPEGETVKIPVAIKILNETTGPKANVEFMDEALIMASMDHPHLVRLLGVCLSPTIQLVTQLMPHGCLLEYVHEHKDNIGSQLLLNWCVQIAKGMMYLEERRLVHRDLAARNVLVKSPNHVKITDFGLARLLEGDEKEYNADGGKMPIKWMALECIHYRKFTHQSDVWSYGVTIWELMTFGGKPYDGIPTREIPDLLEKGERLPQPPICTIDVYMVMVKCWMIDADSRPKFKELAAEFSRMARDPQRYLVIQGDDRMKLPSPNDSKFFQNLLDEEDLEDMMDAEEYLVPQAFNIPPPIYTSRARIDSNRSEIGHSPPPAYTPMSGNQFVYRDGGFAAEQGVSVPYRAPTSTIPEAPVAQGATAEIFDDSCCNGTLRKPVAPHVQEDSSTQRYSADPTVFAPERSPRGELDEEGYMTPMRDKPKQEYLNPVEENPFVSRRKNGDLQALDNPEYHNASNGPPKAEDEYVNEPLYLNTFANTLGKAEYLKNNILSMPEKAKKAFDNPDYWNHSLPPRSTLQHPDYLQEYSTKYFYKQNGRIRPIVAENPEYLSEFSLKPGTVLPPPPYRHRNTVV

[7] = target: Receptor tyrosine-protein kinase erbB-4 (Homo sapiens) (UniProt Q15303); details: at 10 µM
[8] = target: Focal adhesion kinase 1 (Homo sapiens) (UniProt Q05397); details: at 1 µM
Focal adhesion kinase 1 (Homo sapiens), sequence (Q05397 2-1052 limits assumed): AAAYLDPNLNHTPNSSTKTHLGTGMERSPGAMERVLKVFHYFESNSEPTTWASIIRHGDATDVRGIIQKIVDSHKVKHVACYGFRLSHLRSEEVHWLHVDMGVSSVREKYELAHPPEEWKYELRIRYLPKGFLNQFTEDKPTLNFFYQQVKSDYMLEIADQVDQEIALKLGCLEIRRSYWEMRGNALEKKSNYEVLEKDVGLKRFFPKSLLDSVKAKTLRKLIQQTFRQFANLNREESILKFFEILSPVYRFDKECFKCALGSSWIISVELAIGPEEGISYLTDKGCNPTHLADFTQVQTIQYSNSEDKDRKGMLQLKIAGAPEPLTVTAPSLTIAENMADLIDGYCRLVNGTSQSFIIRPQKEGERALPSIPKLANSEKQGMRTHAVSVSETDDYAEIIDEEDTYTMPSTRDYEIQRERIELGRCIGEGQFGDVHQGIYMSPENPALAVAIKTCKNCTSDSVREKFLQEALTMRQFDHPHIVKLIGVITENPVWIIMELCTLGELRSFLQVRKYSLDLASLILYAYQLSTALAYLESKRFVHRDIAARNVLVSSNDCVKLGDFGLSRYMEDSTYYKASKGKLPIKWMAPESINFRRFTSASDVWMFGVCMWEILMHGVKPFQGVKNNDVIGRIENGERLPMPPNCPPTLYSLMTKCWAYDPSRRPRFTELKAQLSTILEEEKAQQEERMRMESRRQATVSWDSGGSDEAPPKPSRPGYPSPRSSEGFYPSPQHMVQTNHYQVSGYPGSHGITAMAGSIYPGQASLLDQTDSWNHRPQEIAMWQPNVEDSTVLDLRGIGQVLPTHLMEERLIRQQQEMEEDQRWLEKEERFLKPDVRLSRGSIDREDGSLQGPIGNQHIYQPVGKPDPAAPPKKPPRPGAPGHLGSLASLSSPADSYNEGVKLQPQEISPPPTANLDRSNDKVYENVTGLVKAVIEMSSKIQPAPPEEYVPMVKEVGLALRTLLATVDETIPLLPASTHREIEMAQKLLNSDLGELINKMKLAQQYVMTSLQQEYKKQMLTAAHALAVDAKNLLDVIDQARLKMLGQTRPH

Ephrin type-A receptor 7 (Homo sapiens), sequence (Q15375 28-998 limits assumed): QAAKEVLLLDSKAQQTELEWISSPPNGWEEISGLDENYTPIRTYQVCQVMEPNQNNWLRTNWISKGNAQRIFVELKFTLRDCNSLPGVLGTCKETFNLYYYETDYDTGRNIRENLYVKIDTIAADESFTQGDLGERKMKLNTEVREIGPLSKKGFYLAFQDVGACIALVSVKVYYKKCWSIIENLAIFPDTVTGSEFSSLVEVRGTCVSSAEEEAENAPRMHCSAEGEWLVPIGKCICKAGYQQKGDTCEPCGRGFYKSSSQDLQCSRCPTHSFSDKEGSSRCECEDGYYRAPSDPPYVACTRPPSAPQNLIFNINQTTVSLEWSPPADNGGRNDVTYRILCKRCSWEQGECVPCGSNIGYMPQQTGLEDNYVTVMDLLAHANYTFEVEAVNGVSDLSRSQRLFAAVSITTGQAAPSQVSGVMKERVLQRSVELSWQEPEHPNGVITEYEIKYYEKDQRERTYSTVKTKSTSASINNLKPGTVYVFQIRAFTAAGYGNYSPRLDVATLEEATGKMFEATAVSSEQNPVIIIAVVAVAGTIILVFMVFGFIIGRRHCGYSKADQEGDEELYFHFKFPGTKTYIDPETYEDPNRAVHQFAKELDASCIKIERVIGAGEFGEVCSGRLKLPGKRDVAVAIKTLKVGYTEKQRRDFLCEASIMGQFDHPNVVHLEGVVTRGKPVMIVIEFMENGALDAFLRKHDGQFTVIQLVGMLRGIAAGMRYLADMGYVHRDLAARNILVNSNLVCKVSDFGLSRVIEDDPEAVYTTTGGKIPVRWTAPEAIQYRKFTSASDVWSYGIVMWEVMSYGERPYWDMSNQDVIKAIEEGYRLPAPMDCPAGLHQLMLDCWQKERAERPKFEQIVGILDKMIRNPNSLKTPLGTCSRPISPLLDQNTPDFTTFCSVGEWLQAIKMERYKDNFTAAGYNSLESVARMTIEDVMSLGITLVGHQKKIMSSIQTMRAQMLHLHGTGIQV

## COc1cc2ncc(-c3ccccc3)nc2cc1OC
[1]
  residual activity: 94%
[2]
  residual activity: 132% (inactive)
[3]
  residual activity: 90%
[4]
  residual activity: 125%
[5]
  residual activity: 123%
[6]
  residual activity: 88%
[7]
  residual activity: 85%
[8]
  residual activity: 139%
